The record followed here is PubChem BioAssay (NCATS).

The subject of test [1] is Zika virus NS2B-NS3 protease (linked construct). As to the kind of experiment: Primary screen NINDS Rhodamine qHTS for Zika virus inhibitors (AID 1347160). Further: nearly all actives have a fitted effect of over 55% in size. Further: potency means the concentration at half of the fitted maximal effect. The gist of the method:
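Each compound, titrated, sat 15 min with 25 nM linked protease before 1.5 microM Rhodamine110 substrate went in. Fluorescence gain over the next 15 min, in pH 8.0 Tris with Tween 20, gave Hill-fitted curves.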
For orientation: Quantitative high-throughput screening tests each substance at several concentrations.

Test [2] can be described thus: UWB1.289 Cancer Cell Toxicity qHTS against the NCATS CANVASS Library (AID 1347347). Further: nearly all actives have a fitted effect of over 60% in size. Further: potency means the concentration at half of the fitted maximal effect. In a few lines:
(§1)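 ATP content after 72 h treatment, detected by CellTiter-Glo luminescence (15min room-temperature development), reflects cell viability. Wells contained 1000 cells and received compounds at 11 concentrations.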

Test [3] can be described thus: Panc-1005 Cancer Cell Toxicity qHTS against the NCATS CANVASS Library (AID 1347349). Further: nearly all actives have a fitted effect of over 60% in size. Further: potency means the concentration at half of the fitted maximal effect. The gist of the method:
as §1

Test [4] can be described thus: A2780 Cisplatin Sensitive Ovarian Cancer Cell Toxicity qHTS against the NCATS CANVASS Library (AID 1347353). Further: nearly all actives have a fitted effect of over 60% in size. Further: potency means the concentration at half of the fitted maximal effect. In a few lines: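 Quantitative HTS format: eleven compound concentrations applied to pre-seeded cells, 72 h incubation at 37 °C, then ATP detection by luminescence.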
Test [5] in a line: UWB1.289-WTBRCA1 Cancer Cell Toxicity qHTS against the NCATS CANVASS Library (AID 1347354). Further: potency means the concentration at half of the fitted maximal effect. The gist of the method:
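Using an ATP-based luminescent reagent after three days of treatment, toxicity is scored across an eleven-concentration range in wells holding 1000 cells each.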

The nature of test [6]: HEK293 18hr Apoptosis Induction qHTS against the NCATS CANVASS Library (AID 1347357). Further: potency means the concentration at half of the fitted maximal effect. In a few lines:
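HEK293 cells (500/well, DMEM + 10% FBS) treated with an 11-point series for 18 h at 37 degrees C. Caspase-3/7 activity read by Caspase-Glo luminescence after 15 min at room temperature.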

For test [7], the system named is NAD(P)H diaphorase (Clostridium kluyveri). As to the kind of experiment: Diaphorse counterscreen qHTS: Assay Interference Panel against the NCATS CANVASS Library (AID 1347362). In a few lines: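 Clostridium kluyveri diaphorase in PBS + 0.01% Tween-20 preincubated 15 min with compounds. Resazurin and NADH then added for 5 min at room temperature in the dark; resorufin fluorescence read (ex 525, em 598).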
(In general: Counterscreens check selectivity or assay interference.)

Test [8] in a line: KB-8-5-11 Cancer Cell Toxicity qHTS against the NCATS CANVASS Library (AID 1347364). Further: nearly all actives have a fitted effect of over 75% in size. Further: potency means the concentration at half of the fitted maximal effect. In a few lines: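 Luminescent ATP signal (CellTiter-Glo, 10 min at room temperature) measured cell survival of KB-8-5-11 after 72 hr compound treatment. For confirmation, the cells were also grown with 1uM tariquidar.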
Test [9] in a line: qHTS for ATAD5 Antagonist screened against the NCATS CANVASS Library (AID 1347370). Further: nearly all actives have a fitted effect of over 65% in size. Further: potency means the concentration at half of the fitted maximal effect. In a few lines: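 HEK293T-ATAD5 luc reporter, 2000 cells/well; 5hr attach; cpd + 10 uM 5-FUrd; 16hr 37C, 5% CO2. Readouts: CellTiter-Fluor fluorescence (1hr), then Amplite luciferase luminescence (30min RT).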
A short description of test [10]: qHTS for Hypoxia signaling pathway (HIF-1) antagonists against the NCATS CANVASS Library (AID 1347374). Further: nearly all actives have a fitted effect of over 60% in size. Further: potency means the concentration at half of the fitted maximal effect. The gist of the method: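 Beta-lactamase reporter under HRE control in ME-180 cells; CoCl2 stimulus (60 uM solution as added), compounds 11-pt qHTS, 17 h 37C. CCF4 dye 2 h RT, 460/530 nm emission. CellTiter-Glo viability in same wells.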
Test [11] in a line: Cytotoxicity qHTS for assessment of Hepg2 cells membrane integrity screened against the NCATS CANVASS Library (AID 1347387). In a few lines: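 Membrane damage in HepG2 monolayers was estimated from released LDH, measured with CytoTox-ONE (ex 560/em 590 nm), after 5 hr treatment across 0.59 nM - 46 uM final.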
Test [12] can be described thus: qHTS for activators of Nrf2/ARE signaling pathway screened against the NCATS CANVASS Library (AID 1347391). Further: nearly all actives have a fitted effect of over 60% in size. In a few lines: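 Activation of Nrf2/ARE was scored in ARE-bla HepG2 cells after 16 h compound exposure using CCF4 beta-lactamase fluorescence ratio readings.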
Test [13] can be described thus: qHTS for activators of dead-cell proteases activity screened against the NCATS CANVASS Library (AID 1347392).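 Further: luminescence from protease leaking out of membrane-damaged cells cleaving impermeant substrate; rising signal means more cytotoxicity.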 Further: potency means the concentration at half of the fitted maximal effect. In a few lines: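 HepG2, 2000 cells/well, 18 h attach; cpd 11-pt, 5 h 37C 5% CO2; CytoTox-Glo (AAF-aminoluciferin) 15 min RT; luminescence read.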
Test [14] in a line: Vero-766 cells viability qHTS against the NCATS CANVASS Library: Counterscreen for Zika virus inhibition assay (AID 1347394). Further: nearly all actives have a fitted effect of over 60% in size. Further: potency means the concentration at half of the fitted maximal effect. In a few lines:
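Vero 766 cells (1000/well), without Zika virus, were exposed to compounds for 72 h at 37C. Viability was measured by CellTiter Glo luminescence. Media-only wells served as 100% inhibition.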

A short description of test [15]: qHTS for inhibitors of Wild type Zika virus screened against the NCATS CANVASS Library (AID 1347396). Further: potency means the concentration at half of the fitted maximal effect. The gist of the method: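 Vero 766 (African green monkey) cells, 1000 per well, attached overnight, then compounds were added in an 11-point series before wild-type Zika virus infection. After 72 h at 37C, cell viability was read as CellTiter Glo luminescence.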

The nature of test [16]: OV-SAHO Cancer Cell Toxicity qHTS against the NCATS CANVASS Library (AID 1347348). Further: nearly all actives have a fitted effect of over 55% in size. Further: potency means the concentration at half of the fitted maximal effect. In a few lines: as §1
A short description of test [17]: SDT Cancer Cell Toxicity qHTS against the NCATS CANVASS Library (AID 1347365). Further: nearly all actives have a fitted effect of over 60% in size. Further: potency means the concentration at half of the fitted maximal effect. The gist of the method:
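Canine SDT glioma cell toxicity was scored by ATP-dependent luminescence after a 72 hr incubation with an 11-point compound series.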

The nature of test [18]: G06 Cancer Cell Toxicity qHTS against the NCATS CANVASS Library (AID 1347368). Further: nearly all actives have a fitted effect of over 60% in size. Further: potency means the concentration at half of the fitted maximal effect. In a few lines: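 Quantitative HTS in G06 cells (dog glioma): 72 hr treatment, 11 concentrations, then ATP-based luminescent viability readout; bortezomib 0.1 nM–4.6 uM final as reference.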
The nature of test [19]: qHTS for Hypoxia signaling pathway (HIF-1) agonists against the NCATS CANVASS Library (AID 1347375). Further: potency means the concentration at half of the fitted maximal effect. The gist of the method: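 An HRE-beta-lactamase ME-180 line is exposed for 17 h to an 11-point compound series, then read by CCF4-AM FRET. Cytotoxicity is measured in parallel in the same wells with CellTiter-Glo, and autofluorescence is checked separately.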
Test [20] can be described thus: Redox Reaction Profiling qHTS: Assay Interference Panel against the NCATS CANVASS Library (AID 1347401). In a few lines: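 Fluorescence read-out (525 nm excitation, 598 nm emission) at time zero and after 15 min in the dark tracked resorufin formation. Mix: 5 uM resazurin, 200 uM DTT, HEPES pH 7.3 buffer with NaCl.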

Records with an inconclusive call do not appear. Values without a mark were called inactive. The source made the active and inactive calls. The call rests on the fitted dose curve; in most records, active means well fitted curve in the direction sought with a large enough effect; inconclusive means small, poorly fitted or top-dose-only effect, or another doubt; inactive means no such curve, though single readings can be large; an effect the other way counts as inactive or inconclusive.

Regarding `C=C(NC(=O)c1csc(-c2nc3c(cc2O)-c2nc(cs2)C(=O)NC(C(C)O)C(=O)N/C(=C(\C)O)c2nc(cs2)C(=O)NC2c4nc(cs4)C(=O)NC(COC(=O)c4c5c6c(cccc6n4O)COC(=O)[C@@H](OC4C[C@](C)(O)[C@H](N(C)C)[C@H](C)O4)C2OC5)c2nc-3cs2)n1)C(N)=O` (stereo partly specified), the Potency in test [1] was 4.4 µM (active). The Potency result in test [2], in test [3], in test [4], in test [5], in test [6] and in test [7] was “inactive” throughout. For the same compound, the Potency result in test [8], in test [9], in [10], in test [12], in [13] and in test [14] was “inactive” each time. Also, the Potency result in [15] was “inactive”. Also, the compound was classed as inactive in [11].

Consider `C=CC(C)(C)C(=O)[C@@H](C)[C@@H]1CC[C@](C)(C=C)O1`, for which the Potency result in [1], in test [16], in [3], in [5], in test [6] and in [7] was “inactive” throughout. Further, the Potency entry in test [8], in test [17], in test [18], in [9], in [10] and in [19] was “inactive” in each case. Also, the Potency result in test [12], in [13] and in test [15] was “inactive” in each case. Further, the outcome in [11] was inactive.

In the case of `CCC[C@@H](C)/C=C(\C)[C@H](O)[C@H](C)/C=C/CC[C@@H](O)[C@H](C)[C@H](O)[C@H](C)[C@H](O)[C@H](C)[C@H]1O[C@H]([C@H](C)C(=O)O)CC[C@@H]1C`, the Potency in [1] was 6.21 µM (active); in test [2], 6.66 µM (active); in [3], 4.21 µM (active); in [5], 13.3 µM (active); in test [8] it was 11.8 µM (active); in [17], 9.35 µM (active). Also, the Potency in test [10] was 2.98 µM (active). The Potency result in test [6], in [7] and in test [20] was “inactive” throughout.

`O=Cc1ccc2n1C[C@@]1(OC2)O[C@H](CO)[C@@H](O)[C@@H]1O`: the Potency entry in [1], in test [2], in [16], in test [3], in test [4] and in [5] was “inactive” throughout. Moreover, the Potency result in [7], in test [8], in test [17], in [18], in [9] and in [10] was “inactive” throughout. Moreover, the Potency entry in [19], in test [12], in test [13], in [15] and in test [20] was “inactive” throughout. For the same compound, in [11], the call was inactive.

Regarding `C=CC(=C)CC[C@]1(C)[C@H]2C[C@H](OC(=O)C(C)CC)C=C3[C@H](OC(C)=O)O[C@H](OC(C)=O)[C@@]32[C@H](OC)C[C@@H]1C` (stereo partly specified), the Potency was 32.1 µM (active) in test [1]; 3.44 µM (active) in test [2]; 2.73 µM (active) in [16]; 2.17 µM (active) in test [3]; 1.52 µM (active) in [4]; 5.45 µM (active) in [5]. In addition, the Potency in [6] is 13.6 µM (active); in test [8], 7.62 µM (active); in [17] it was 8.55 µM (active); in test [18], 6.05 µM (active); in [9], 10.8 µM (active); in test [10], 4.86 µM (active). Moreover, the Potency in test [19] is 19.3 µM (active); in test [13], 60.6 µM (active); in test [15] it was 6.76 µM (active). The Potency result in [12] and in test [20] was “inactive” each time.

For the compound `CC(=O)O[C@@H]1C=C2C(=O)OC[C@]2(O)[C@@]2(C)CCCC(C)(C)[C@H]12`, the Potency in test [1] is 19.6 µM (active); in test [2], 10.6 µM (active); in [3], 6.68 µM (active); in test [4] it was 1.32 µM (active); in [5] it was 21.1 µM (active); in test [6] it was 26.4 µM (active). For the same compound, the Potency in [8] was 18.7 µM (active); in test [17], 13.2 µM (active); in test [18], 10.5 µM (active); in [10], 7.47 µM (active); in test [14], 16.6 µM (active); in [15] it was 26.1 µM (active). Also, the Potency entry in test [7], in [12] and in test [20] was “inactive” in each case.
